Laboratory results from PubChem BioAssay (EPA / NIEHS).
Inconclusive results are not listed. Calls of active or inactive are those of the source. The calls were made as follows: active = hit-call score of the fitted dose curve at least 0.9, where 1 is the maximum; inconclusive = response in the unintended direction; inactive = score below 0.9.

biological target: Androgen receptor (Homo sapiens) (UniProt P10275); assay: ATG_AR_TRANS: Attagene TRANS-FACTORIAL HepG2 Assay for human Androgen Receptor (AR) (AID 2282973); details: HepG2 Attagene TRANS-FACTORIAL AR reporter transcription
Sequence (P10275 whole entry, looked up, the tested form may be a part): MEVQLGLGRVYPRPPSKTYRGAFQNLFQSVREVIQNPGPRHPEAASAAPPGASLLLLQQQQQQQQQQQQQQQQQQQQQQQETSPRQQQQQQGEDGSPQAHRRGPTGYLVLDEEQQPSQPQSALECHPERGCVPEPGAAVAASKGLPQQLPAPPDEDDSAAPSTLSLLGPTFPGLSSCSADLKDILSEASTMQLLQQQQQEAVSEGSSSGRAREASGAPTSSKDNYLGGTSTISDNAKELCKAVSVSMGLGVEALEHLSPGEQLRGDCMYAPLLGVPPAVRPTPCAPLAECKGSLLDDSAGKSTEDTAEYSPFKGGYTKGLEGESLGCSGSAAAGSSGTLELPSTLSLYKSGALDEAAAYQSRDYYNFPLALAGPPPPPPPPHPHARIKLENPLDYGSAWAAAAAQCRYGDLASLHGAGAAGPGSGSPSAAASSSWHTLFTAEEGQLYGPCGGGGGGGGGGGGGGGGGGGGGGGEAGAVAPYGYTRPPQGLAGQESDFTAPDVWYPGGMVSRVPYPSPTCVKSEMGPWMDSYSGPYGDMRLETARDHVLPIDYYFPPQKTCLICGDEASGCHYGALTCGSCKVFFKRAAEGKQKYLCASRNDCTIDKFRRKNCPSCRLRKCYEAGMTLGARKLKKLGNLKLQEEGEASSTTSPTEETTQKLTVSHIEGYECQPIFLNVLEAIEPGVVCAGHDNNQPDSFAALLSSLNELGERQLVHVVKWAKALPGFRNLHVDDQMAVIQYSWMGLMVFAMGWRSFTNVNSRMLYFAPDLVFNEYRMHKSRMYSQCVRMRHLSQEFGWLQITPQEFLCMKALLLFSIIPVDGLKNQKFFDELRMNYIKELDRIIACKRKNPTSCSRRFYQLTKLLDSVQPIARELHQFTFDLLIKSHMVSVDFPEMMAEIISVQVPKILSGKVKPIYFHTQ
How it was run: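 HepG2 cells transiently transfected with multiplexed GAL4-UAS reporter units and chimeric NR-Gal4 fusion; 24 h compound exposure. Reporter mRNA measured by RT-PCR, 6-FAM labelling, HpaI digestion and capillary electrophoresis; gain-of-signal fitted relative to DMSO baseline.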

SMILES | outcome
O=C(Cl)C(F)(F)C(F)(F)C(F)(F)C(F)(F)C(F)(F)C(F)(F)C(F)(F)F | inactive
COc1nccnc1CC(C)C | inactive
C=C(C)[C@H]1CC=C(C)C(=O)C1 | inactive
CCC(C)(C)c1cc(O)c(C(C)(C)CC)cc1O | inactive
CCCC(=O)OCC(COC(=O)CCC)OC(=O)CCC | inactive
NCCNc1cccc2ccccc12 | inactive
CCN(CC)c1ccc(C(=C2C=CC(=[N+](CC)CC)C=C2)c2ccc(S(=O)(=O)O)cc2S(=O)(=O)[O-])cc1 | inactive
CCc1c(Br)c(Br)c(Br)c(Br)c1Br | inactive
c1ccc(-c2ccccn2)nc1 | inactive
CCCCCCOC(=O)c1ccc(O)cc1 | inactive
CCCCC(CC)COC(=O)/C=C\C(=O)OCC(CC)CCCC (centres undefined) | inactive
CN(C)c1ccc(C(c2ccccc2)c2ccc(N(C)C)cc2)cc1 | inactive
FC1(F)C=CC(F)(F)C1(F)F | inactive
Cc1cccc(C)n1 | inactive
c1ccc2c(c1)CCC2 | inactive
O=C(O)c1cc(Cl)cc([N+](=O)[O-])c1Cl | inactive
[Co] | inactive
CCCc1ccc(OC)cc1 | inactive
NC(C(F)(F)F)C(F)(F)F | inactive
O=[N+]([O-])c1ccccc1C(F)(F)F | inactive

SMILES | outcome
CC(C)(C)c1cc(CCC(=O)NCCCCCCNC(=O)CCc2cc(C(C)(C)C)c(O)c(C(C)(C)C)c2)cc(C(C)(C)C)c1O | inactive
COc1cc(C=O)ccc1O | inactive
CCCCCCOC(=O)c1ccccc1O | inactive
O=C[C@@H](O)[C@H](O)[C@H](O)CO | inactive
OCc1cccc(Oc2ccccc2)c1 | inactive
CC(=O)OC1CCCCC1C(C)(C)C (centres undefined) | inactive
Nc1nc2ccc([N+](=O)[O-])cc2s1 | inactive
FC(F)(F)N1C(F)(F)C(F)(F)OC(F)(F)C1(F)F | inactive
CCCCCCCCCCCCOCCO | inactive
COc1ccc(CCO)cc1 | inactive
Cc1cc(=O)n(-c2ccccc2)n1C | inactive
CC1(C)C2=CCCC(C)(C)[C@]23CC[C@H]1C3 | inactive
CC(C)CCCC(C)CCO (centres undefined) | inactive
C=CC(=O)OCCCCCCOC(=O)C=C | inactive
OCCN(CCO)c1cccc(Cl)c1 | inactive
CCCC/C=C/C=C\C=O | inactive
NCC1CCCC(CN)C1 (centres undefined) | inactive
COc1ccccc1C=O | inactive
COc1cc(CCC(C)=O)ccc1O | inactive
